Inconclusive results are not listed. A number with no mark means an inactive call. Active and inactive are the calls of the source. Calls follow the shape of the dose curve; as a rule, active = well fitted cell-killing curve with a large enough effect; inconclusive = small, poorly fitted or top-dose-only effect, or effect the other way; inactive = no such curve, though single readings can be large or run the other way.
Potency is read from the fitted curve at half-maximal effect.

A short description of the experiment: Quantitative High-Throughput drug screen in 47 multiple myeloma cell lines against the NCATS MIPE library collection: KMS28BM_JCRB cell viability assay (AID 1919874). Also: nearly all actives have a fitted effect of over 35% in size. Particulars: CellTiter-Glo ATP, 48 h; series mostly up to 45.8 µM; viability, % of control: at the top concentration. The method, boiled down:
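500 cells/well; MIPE 4.0 drugs pin-transferred; 48 h, 37C, 5% CO2. CellTiter-Glo, 5 min RT, luminescence. Controls: DMSO 100%, media 0%.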
In the case of `COc1cc(C=CC(=O)CC(=O)C=Cc2ccc(O)c(OC)c2)ccc1O`, the Potency was 10.8 µM (active). In the case of `COc1ccc(CCC(=O)c2c(O)cc(O[C@@H]3O[C@H](CO)[C@@H](O)[C@H](O)[C@@H]3O[C@@H]3O[C@@H](C)[C@H](O)[C@@H](O)[C@@H]3O)cc2O)cc1O`, the “viability, % of control” value is 118%. Take `CC[C@@]1([C@@H]2O[C@@H]([C@H]3O[C@@](O)(CO)[C@H](C)C[C@H]3C)C[C@H]2C)CC[C@H]([C@]2(C)CC[C@]3(C[C@H](O)[C@@H](C)[C@@H]([C@@H](C)[C@@H](OC)[C@H](C)C(=O)O)O3)O2)O1`: the Potency is 0.575 µM (active). In the case of `CC(=O)O[C@]1(C(C)=O)CC[C@H]2[C@@H]3C=C(C)C4=CC(=O)CC[C@]4(C)[C@@H]3CC[C@@]21C`, the “viability, % of control” value is 125%. Consider `CCOC(=O)N1CCN([N+]([O-])=NOc2ccc([N+](=O)[O-])cc2C#N)CC1`, for which the Potency was 0.935 µM (active). On the same count and under the same terms, the result for `CO[C@@H]1[C@@H](O)[C@H](O)[C@@H](n2c3c(Cl)cccc3c3c4c(c5c6cccc(Cl)c6[nH]c5c32)C(=O)NC4=O)O[C@@H]1CO` reads 0.935 µM (active). As for `N#CC(=C(O)c1ccc(Cl)cc1Cl)c1nc2cc(Cl)ccc2c(=O)[nH]1`, the “viability, % of control” value was 106%. Same read-out and setting: for `O=C(NCc1ccccc1)[C@H](Cc1ccccc1)NC(=O)[C@@H]1O[C@@H]1C(=O)NCCc1ccc(O)cc1` the value was 94%. Consider `CC(C)(O)Cn1c(NC(=O)c2ccc(-c3cn[nH]c3)s2)nc2cc(CN3CCOCC3)ccc21`, for which the Potency is 0.743 µM (active). The same measure, in the same setting: for `C[C@@H](Oc1ccc2[nH]nc(C=Cc3cnn(CCO)c3)c2c1)c1c(Cl)cncc1Cl` the value was 1.18 µM (active).

`CC1(C)O[C@@H]2C[C@H]3[C@@H]4CCC5=CC(=O)C=C[C@]5(C)[C@@H]4[C@@H](O)C[C@]3(C)[C@]2(C(=O)CO)O1`: the “viability, % of control” value is 95%. In the case of `N#Cc1ccc(COC[C@H]2O[C@@H](n3c(NCc4ccc(Cl)c(Cl)c4)nc4c(N)ncnc43)[C@@H](O)[C@@H]2O)cc1`, the Potency is 5.9 µM (active). On the same count and under the same terms, for `C[C@H](NCc1ccc2c(c1)nc(NC(=O)c1ccc(-c3cn[nH]c3)s1)n2CCc1ccccc1)C(C)(C)C` the value was 0.833 µM (active). On the same count and under the same terms, the result for `COc1cc(OC)cc(-c2ccc3ncc4ccc(=O)n(-c5ccc(N6CCNCC6)c(C(F)(F)F)c5)c4c3c2)c1` reads 4.69 µM (active); that for `Cc1cnn(C)c1C(=O)Nc1cc(Nc2ccc3c(C=Cc4ccccn4)n[nH]c3c2)ccc1F`, 20.9 µM (active); that for `C=CC(=O)Nc1cc(NC(=O)c2ccc(C)c(NC(=O)c3ccno3)c2)cc(C(F)(F)F)c1`, 20.9 µM (active). On to `CC(C=CC1=C(C)CCCC1(C)C)=CC=CC(C)=CC(=O)Nc1ccc(O)cc1`, for which the Potency is 17.1 µM (active). For the molecule `CCn1c(=O)c2c(nc(C=Cc3ccc(OC)c(OC)c3)n2C)n(CC)c1=O`, the “viability, % of control” value is 125%. With `Cc1nc(NC(=O)N2CCC[C@@H]2C(N)=O)sc1-c1ccnc(C(C)(C)C(F)(F)F)c1`, the Potency is 1.18 µM (active). In the case of `CCOC(=O)N1CCN([N+]([O-])=NOc2ccc([N+](=O)[O-])cc2[N+](=O)[O-])CC1`, the Potency was 0.833 µM (active). Still for that read-out and setting: the result for `C=C1C(=O)O[C@H]2[C@@H]1CCC(C)=CCC[C@@]1(C)O[C@@H]21` reads 7.43 µM (active); that for `CC(=O)[C@]1(O)Cc2c(O)c3c(c(O)c2[C@@H](O[C@H]2C[C@H](N)[C@@H](O)[C@H](C)O2)C1)C(=O)c1ccccc1C3=O`, 0.148 µM (active).

Regarding `CC(=CC(=O)Nc1ccccc1C(=O)O)c1ccc2ccccc2c1`, the “viability, % of control” value is 126%. Consider `CON=C(C(=O)N[C@@H]1C(=O)N2C(C(=O)O)=C(CSC(=O)c3ccco3)CS[C@H]12)c1csc(N)n1`, for which the “viability, % of control” value was 97.7%.

Turning to `N#CC(=C(N)Sc1ccc(N)cc1)c1ccccc1C(F)(F)F`, the “viability, % of control” value is 95.7%. On the same count and under the same terms, the result for `CN1[C@H]2CC(OC(=O)[C@@H](CO)c3ccccc3)C[C@H]1[C@H]1O[C@H]12` (some centres undefined) reads 67.5% [at 23.2 µM].

`COc1cc2c(cc1O)CCC1C2CC[C@@]2(C)C1CC[C@@H]2O` (some centres undefined): the Potency is 0.935 µM (active).

For `CCC(C=C[C@@H]1OC(=O)C=C[C@H]1C)=C[C@H](C)CC=CC(C)=C[C@@H](C)C(=O)[C@@H](C)[C@H](O)[C@@H](C)CC(C)=CC(=O)O`, the Potency was 0.011 µM (active). On the same count and under the same terms, the result for `CC(=O)NCC(=O)N1[C@H]2CC[C@H]1c1cc(Nc3ncc(C(F)(F)F)c(NC4CCC4)n3)ccc12` reads 3.32 µM (active).

In the case of `O=C(C[C@@H]1CC=CCCC(=O)O[C@H](c2ccccc2)CNC1=O)NCc1ccc(Cl)cc1`, the “viability, % of control” value was 117%. Take `COC1=C2C[C@@H](C)C[C@H](OC)[C@@H](O)[C@@H](C)C=C(C)[C@H](OC(N)=O)[C@@H](OC)C=CC=C(C)C(=O)NC(=CC1=O)C2=O`: the Potency is 0.0935 µM (active). In the case of `COc1cccc2c1C(=O)c1c(O)c3c(c(O)c1C2=O)C[C@@](O)(C(=O)CO)C[C@H]3O[C@H]1C[C@H](N)[C@H](O)[C@H](C)O1`, the Potency is 0.296 µM (active).

As for `C[C@H](NCc1ccc(OCc2cccc(F)c2)cc1)C(N)=O`, the Potency is 5.9 µM (active).

For the molecule `C[C@]12CC[C@@H]3c4ccc(O)cc4CC[C@H]3[C@H]1CC[C@H]2O`, the Potency was 23.5 µM (active). On the same count and under the same terms, for `O=C(C=CC#Cc1cccc(NS(=O)(=O)c2ccccc2)c1)NO` the value was 0.833 µM (active); for `CCOc1cc2c(c(F)c1OCC)C(=N)N(CC(=O)c1cc(N3CCOCC3)c(OC)c(C(C)(C)C)c1)C2`, 8.33 µM (active). Consider `C#C[C@]1(O)CC[C@@H]2[C@@H]3CCc4cc(O)ccc4[C@H]3CC[C@@]21C`, for which the Potency is 4.69 µM (active).

Take `C=C1C(=CC=C2CCC[C@]3(C)[C@@H]([C@H](C)CCCC(C)(C)O)CC[C@@H]23)C[C@@H](O)C[C@@H]1O`: the Potency is 1.87 µM (active).

Turning to `C=CCNC1=C2C[C@@H](C)C[C@H](OC)[C@@H](O)[C@@H](C)C=C(C)[C@H](OC(N)=O)[C@@H](OC)C=CC=C(C)C(=O)NC(=CC1=O)C2=O`, the Potency is 0.662 µM (active).

Values taken from PubChem BioAssay (NCATS).
